PubChem BioAssay (NCI)
The panel holds about 83,000 compounds, 20% with a hit somewhere; the sample as a whole holds those more often.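 Treatment: one concentration, 48 hours, 96-well format. Scoring: percent growth, with anything below 10 considered active.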 A number with no mark means an inactive call. Calls of active or inactive are those of the source.

Tests used:
Assay in all cases: NCI-60 one-dose screen, 48 h (100 = growth as untreated, 0 = no growth, -100 = all killed)
Conditions in all cases: 10 µM unless noted
HCT-15 colon = tested on: HCT-15 colon
HT29 colon = tested on: HT29 colon
SNB-75 CNS = tested on: SNB-75 CNS
U251 CNS = tested on: U251 CNS
PC-3 prostate = tested on: PC-3 prostate
SK-MEL-5 melanoma = tested on: SK-MEL-5 melanoma
UACC-62 melanoma = tested on: UACC-62 melanoma
LOX IMVI melanoma = tested on: LOX IMVI melanoma
SK-MEL-28 melanoma = tested on: SK-MEL-28 melanoma
SNB-19 CNS = tested on: SNB-19 CNS

SMILES | growth (HCT-15 colon) | growth (HT29 colon) | growth (SNB-75 CNS) | growth (U251 CNS) | growth (PC-3 prostate) | growth (SK-MEL-5 melanoma) | growth (UACC-62 melanoma) | growth (LOX IMVI melanoma) | growth (SK-MEL-28 melanoma) | growth (SNB-19 CNS)
CCCCCCCC(=O)OCC(=O)[C@]1(O)Cc2c(O)c3c(c(O)c2[C@@H](OC2CC(N)C(O)C(C)O2)C1)C(=O)c1c(OC)cccc1C3=O (some centres undefined) | -61.5% (active) | -63.5% (active) | -79.5% (active) | -46.5% (active) | -100% (active) | -91.2% (active) | -75.4% (active) | -4.4% (active) | -84% (active) | 
COC(=O)[C@@]1(C)CC[C@]2(C)CC[C@]3(C)C4=CC=C5C(=CC(=O)C(O)=C5C)[C@]4(C)CC[C@@]3(C)[C@@H]2C1 | -83.7% (active) | -74.1% (active) | -78.9% (active) |  | -88.5% (active) | -97.1% (active) | -92.7% (active) | -90.5% (active) | -92.9% (active) | -94.2% (active)
COC(=O)CC[C@H](Cc1ccccc1)NC(=O)c1csc([C@@H](C[C@H](C(C)C)N(C)C(=O)[C@@H](NC(=O)[C@H]2CCCCN2C)C(C)C)OC(C)=O)n1 | 57.6% | 5.29% (active) | 34.3% |  | 39.8% | -13.4% (active) | 34.4% | 29.3% | 77.3% | 44.2%
COc1cc(/C=C/[N+](=O)[O-])cc(OC)c1 | -44.5% (active) | -25.6% (active) | 25.1% |  | -25.4% (active) | 8.23% (active) | 2.61% (active) | -93.9% (active) | -16.9% (active) | 24.6%
COc1ccc(S(=O)(=O)Nc2c(/C=C\c3cc(OC)c(OC)c(OC)c3)ccc(OC)c2O)cc1OC | 15.6% | 10% | 43.8% |  | 28.2% | -34.9% (active) | 45.2% | 21.6% | 58.6% | 39%
CN[C@@]1(c2ccccc2Cl)CCCC[C@@H]1NCC1CCCO1 (some centres undefined) | 104% | 101% | 88.2% |  | 94.2% | 102% | 96.5% | 97.8% | 101% | 95.8%
Cn1cccc1C1CC(=O)N(CCC[Se]C#N)C1=O (centres undefined) | -56.5% (active) | 7.03% (active) |  | -85.5% (active) | 6.15% (active) | -51.9% (active) | 27% | -66.8% (active) | -6.1% (active) | -65.2% (active)
O=[As](O)(O)c1ccccc1[As](=O)(O)O | 91.1% |  | 116% | 93.6% | 93.3% | 107% | 98.5% | 87.6% | 117% | 109%
COc1ccc(C2=CC(c3ccc(OC)c(OC)c3)c3c(c4ccccc4oc3=O)O2)cc1OC (centres undefined) | 13.6% |  | -4.06% (active) | 24.2% | -18.3% (active) | 17.1% | 36.8% | 36% | 50.9% | 17.9%
Clc1ccc(N2COOC3(OOC2)C2CC4CC(C2)CC3C4)cc1 | 64% | 60% |  | 28.4% | 53.7% | 55.5% | 39.4% |  | 103% | 74.3%
C1CCC2(CC1)OOCNCOO2 | 99.3% | 97.7% |  | 105% | 98% | 93.5% | 113% | -76.6% (active) | 110% | 113%
CCCCCCC(=O)NC1=C(N2CC2)C(=O)C(NC(=O)CCCCCC)=C(N2CC2)C1=O | 69% | 19.2% |  | 52.1% | 35.4% | 52.4% | 30.6% | 33.5% | 81.5% | 60.6%
Fc1cccc(NCOOC2(OOCNc3cccc(F)c3)CCCCC2)c1 | 99.2% | 96% |  | 102% | 88.9% | 95.2% | 104% | -68.9% (active) | 109% | 96.2%
Clc1cccc(N2COOC3(OOC2)C2CC4CC(C2)CC3C4)c1 | 94.6% | 85.2% |  | 35.8% | 74.8% | 86.5% | 93.3% | -63.4% (active) | 114% | 101%
COc1cc(C=C2c3ccccc3C(=O)c3ccccc32)ccc1OCCCCOc1cc2c(cc1OC)C(=O)N1CCCC1C=N2 (centres undefined) | -75.6% (active) |  | -90.9% (active) | -100% (active) | -45.9% (active) | -92.4% (active) | -90.1% (active) | -100% (active) | -82.8% (active) | -89.2% (active)
COc1ccc(C2=N[C@@H](Cc3ccccc3)C(=O)Nc3ccsc32)cc1 | 34.7% | 17.9% |  | 42.7% | 59.1% | 34.9% | 16.9% | 47.6% | 54.5% | 69.8%
O=C1CN=C(c2ccc(Cl)cc2)c2sccc2N1 | 98.6% | 100% |  | 101% | 98.6% | 99.5% | 91.6% | 95.3% | 105% | 96.6%
COc1ccc(/C=C\c2cc(OC)c(OC)c(OC)c2)cc1NS(=O)(=O)c1ccc(Cl)cc1 | 54.2% | 75.7% |  | 77.8% | 42.7% | 51.6% | 45.1% | 71.3% | 53% | 87.2%
CC(=O)[C@H]1CC[C@H]2[C@@H]3CC[C@H]4C[C@H](N)CC[C@]4(C)[C@H]3CC[C@]12C | 64.5% | 13.7% | 49.5% | 69.2% | 62.1% | 62.8% | 80.9% |  | 86.2% | 
Clc1cccc(NCOOC2(OOCNc3cccc(Cl)c3)CCCCC2)c1 | 70.2% | 74.5% |  | 61.4% | 77.6% | 71.4% | 34.3% | -86.1% (active) | 100% | 90.2%
C[N+]12CN3CN(CN(C3)C1)C2 | 110% | 99.3% | 46.8% | 100% | 81.3% | 112% | 104% | 99.7% | 106% | 
CCOC(=O)CCC(NC(=O)C(Cc1ccc(N(CCCl)CCCl)cc1)NC=O)C(=O)OCC (centres undefined) | 36.3% | 62.3% | 30.3% | 48.4% | 71.7% | -70.1% (active) | -37.7% (active) | -78.3% (active) | -29.9% (active) | 
O=[N+]([O-])c1cc([N+](=O)[O-])c(Cl)cc1Cl | -58.4% (active) |  | -97.7% (active) | -71.3% (active) | -14.7% (active) | 30.1% | -79% (active) | -91.1% (active) | -41.2% (active) | 7.75% (active)
COc1cc2c(=O)n(C3CCCCCCC3)c3c4cc[nH]c4ncc3c2cc1OC | 62.4% | 66.8% |  | 12.7% | 65.8% | 64.2% | 89.1% | 41.5% | 85.5% | 55.2%
O=C1C(N2CC2)=C(N2CC2)C(=O)C(N2CC2)=C1N1CC1 | 2.19% (active) | 2.38% (active) | -52.6% (active) | -63.6% (active) | 7.53% (active) | -76.7% (active) | -84.6% (active) | -61.5% (active) | -51.8% (active) | 
O=C(Nc1ccc([As]=[As]c2ccc(NC(=O)c3ccccc3)cc2)cc1)c1ccccc1 (centres undefined) | -79.6% (active) | -35.7% (active) | -97% (active) | -78.6% (active) | -86.2% (active) | -99.6% (active) |  | -52.2% (active) | -94% (active) | 
Cc1ccc(N2COOC3(OOC2)C2CC4CC(C2)CC3C4)cc1 | 96.6% | 97.5% |  | 96.1% | 93.5% | 90.5% | 109% | -61.6% (active) | 103% | 106%
COC(=O)[C@@H](C)C[C@H](Cc1ccccc1)NC(=O)c1nc([C@@H](C[C@H](C(C)C)N(C)C(=O)[C@@H](NC(=O)[C@H]2CCCN2C)C(C)C)OC(C)=O)sc1C | 13.4% |  | 51.2% | 5.39% (active) | 17.2% | -20.7% (active) | 46.6% | 25.6% | 65.6% | 42%
